Measured values as given in publication PMC7862700, “An all-to-all approach to the identification of sequence-specific readers for epigenetic DNA modifications on cytosine”.

Assays:
Assay in all cases: DAPPL (digital affinity profiling via proximity ligation, sequencing); 10 mM Tris-HCl pH 7.5, 50 mM NaCl, 1 mM DTT, 4% glycerol, room temperature, 30 min; GST-TFs on glutathione beads, 16-mer random dsDNA library, 0.1% formaldehyde crosslink after washing; high values mean tight binding
FLI1 = target: T1, FLI1 (Homo sapiens, UniProt Q01543 1-452); details: protein: recombinant; tags: N-terminal GST; dsDNA, one strand shown
T1 sequence: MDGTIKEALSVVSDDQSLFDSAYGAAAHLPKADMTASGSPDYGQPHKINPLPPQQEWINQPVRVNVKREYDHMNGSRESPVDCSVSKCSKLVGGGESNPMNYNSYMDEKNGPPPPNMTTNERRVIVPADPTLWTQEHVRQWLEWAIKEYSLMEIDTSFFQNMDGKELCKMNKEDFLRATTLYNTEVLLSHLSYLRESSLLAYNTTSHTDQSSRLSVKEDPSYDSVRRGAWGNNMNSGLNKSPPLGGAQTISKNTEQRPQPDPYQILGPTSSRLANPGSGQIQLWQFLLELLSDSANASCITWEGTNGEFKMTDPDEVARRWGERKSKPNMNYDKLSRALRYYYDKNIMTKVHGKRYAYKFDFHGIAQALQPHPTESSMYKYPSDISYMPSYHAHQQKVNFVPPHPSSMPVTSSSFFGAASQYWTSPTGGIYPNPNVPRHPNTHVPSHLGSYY
How it was run: (§1)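 Pools of DNA-barcoded human transcription factors, expressed in yeast as GST fusions on glutathione beads and combined with a tag-only sample, were incubated with 200 nmole of a 16-mer random double-stranded DNA library. Incubation took 30 min at room temperature in Tris/NaCl/DTT/glycerol buffer and was followed by washing, 0.1% formaldehyde crosslinking, proximity ligation (BsaI/T4 ligase, 1 h, 37 °C), PCR amplification and sequencing on an Illumina NextSeq500. Binding signal is the ratio of a hexamer's read frequency for a factor to its frequency for the tag-only sample.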

ELK1 = target: T2, ELK1 (Homo sapiens, UniProt P19419 1-428); details: protein: recombinant; tags: N-terminal GST; dsDNA, one strand shown
T2 sequence: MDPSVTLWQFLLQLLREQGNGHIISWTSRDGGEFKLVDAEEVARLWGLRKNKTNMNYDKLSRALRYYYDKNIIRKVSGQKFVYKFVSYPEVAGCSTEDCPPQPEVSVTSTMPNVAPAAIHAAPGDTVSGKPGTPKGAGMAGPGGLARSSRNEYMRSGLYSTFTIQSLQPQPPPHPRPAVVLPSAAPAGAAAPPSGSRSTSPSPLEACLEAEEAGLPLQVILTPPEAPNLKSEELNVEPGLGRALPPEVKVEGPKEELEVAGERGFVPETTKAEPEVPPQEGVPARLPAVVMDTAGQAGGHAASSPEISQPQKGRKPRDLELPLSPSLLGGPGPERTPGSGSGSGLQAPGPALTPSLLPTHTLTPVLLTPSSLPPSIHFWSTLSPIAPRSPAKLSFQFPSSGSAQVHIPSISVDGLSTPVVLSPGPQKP
How it was run: as §1

GABPA = target: T3, GABPA (Homo sapiens, UniProt Q06546 1-454); details: protein: recombinant; tags: N-terminal GST; dsDNA, one strand shown
T3 sequence: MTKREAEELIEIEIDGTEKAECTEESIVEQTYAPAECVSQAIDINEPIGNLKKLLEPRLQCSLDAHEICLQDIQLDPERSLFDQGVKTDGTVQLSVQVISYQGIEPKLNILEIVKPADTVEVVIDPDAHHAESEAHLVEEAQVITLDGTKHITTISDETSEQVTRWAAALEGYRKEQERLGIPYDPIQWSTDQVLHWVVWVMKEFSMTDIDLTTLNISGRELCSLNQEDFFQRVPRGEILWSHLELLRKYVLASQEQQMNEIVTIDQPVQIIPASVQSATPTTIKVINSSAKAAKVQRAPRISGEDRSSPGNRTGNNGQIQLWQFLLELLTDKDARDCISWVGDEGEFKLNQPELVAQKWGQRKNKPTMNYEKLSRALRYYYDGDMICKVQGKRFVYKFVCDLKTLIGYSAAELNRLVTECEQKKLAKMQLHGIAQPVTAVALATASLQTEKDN
How it was run: as §1

ERG = target: T4, ERG (Homo sapiens, UniProt P11308 1-479); details: protein: recombinant; tags: N-terminal GST; dsDNA, one strand shown
T4 sequence: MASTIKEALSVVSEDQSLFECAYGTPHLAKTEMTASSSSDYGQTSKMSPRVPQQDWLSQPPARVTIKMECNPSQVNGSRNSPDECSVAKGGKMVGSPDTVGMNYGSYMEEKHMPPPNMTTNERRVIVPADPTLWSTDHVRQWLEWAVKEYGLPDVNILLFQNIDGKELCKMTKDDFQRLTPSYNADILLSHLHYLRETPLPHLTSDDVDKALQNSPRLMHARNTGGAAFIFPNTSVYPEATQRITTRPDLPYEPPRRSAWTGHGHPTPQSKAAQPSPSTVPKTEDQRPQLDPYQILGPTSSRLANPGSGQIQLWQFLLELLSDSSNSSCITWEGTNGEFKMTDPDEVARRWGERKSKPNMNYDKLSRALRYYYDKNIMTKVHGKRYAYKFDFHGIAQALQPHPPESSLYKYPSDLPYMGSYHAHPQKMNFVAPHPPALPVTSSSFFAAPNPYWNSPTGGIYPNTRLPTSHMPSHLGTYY
How it was run: as §1

ELF1 = ELF1 (Homo sapiens, UniProt P32519 1-619); details: protein: recombinant; tags: N-terminal GST; dsDNA, one strand shown
Sequence of ELF1 (P32519 whole entry): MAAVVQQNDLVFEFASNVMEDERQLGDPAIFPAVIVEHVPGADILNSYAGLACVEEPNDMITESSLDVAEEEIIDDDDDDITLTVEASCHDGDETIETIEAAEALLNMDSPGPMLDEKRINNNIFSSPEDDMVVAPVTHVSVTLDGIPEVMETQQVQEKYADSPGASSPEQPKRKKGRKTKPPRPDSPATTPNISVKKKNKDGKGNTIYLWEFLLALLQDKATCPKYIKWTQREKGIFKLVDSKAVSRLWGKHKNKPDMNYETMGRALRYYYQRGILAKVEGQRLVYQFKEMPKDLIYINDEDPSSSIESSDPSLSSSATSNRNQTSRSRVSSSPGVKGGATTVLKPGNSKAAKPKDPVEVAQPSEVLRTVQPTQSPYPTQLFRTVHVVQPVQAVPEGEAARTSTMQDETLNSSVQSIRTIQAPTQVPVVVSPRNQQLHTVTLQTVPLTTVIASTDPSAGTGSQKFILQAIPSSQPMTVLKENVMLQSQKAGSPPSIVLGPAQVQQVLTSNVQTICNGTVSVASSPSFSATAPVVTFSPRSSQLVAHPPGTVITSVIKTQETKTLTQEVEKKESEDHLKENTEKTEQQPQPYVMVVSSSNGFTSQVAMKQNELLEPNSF
How it was run: as §1

EHF = target: T5, EHF (Homo sapiens, UniProt Q9NZC4 1-300); details: protein: recombinant; tags: N-terminal GST; dsDNA, one strand shown
T5 sequence: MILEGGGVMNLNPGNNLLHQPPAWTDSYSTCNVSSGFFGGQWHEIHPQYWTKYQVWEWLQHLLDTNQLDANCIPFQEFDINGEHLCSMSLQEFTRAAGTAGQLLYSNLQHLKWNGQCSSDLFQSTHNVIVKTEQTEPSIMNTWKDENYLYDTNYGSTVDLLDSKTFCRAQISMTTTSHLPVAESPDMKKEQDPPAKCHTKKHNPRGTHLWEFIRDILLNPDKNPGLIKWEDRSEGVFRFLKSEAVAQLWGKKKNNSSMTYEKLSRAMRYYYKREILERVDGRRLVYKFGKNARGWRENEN
How it was run: as §1

SPI1 = SPI1 (Homo sapiens, UniProt P17947 1-270); details: protein: recombinant; tags: N-terminal GST; dsDNA, one strand shown
How it was run: as §1

SPIB = SPIB (Homo sapiens, UniProt Q01892 1-262); details: protein: recombinant; tags: N-terminal GST; dsDNA, one strand shown
Sequence of SPIB (Q01892 whole entry): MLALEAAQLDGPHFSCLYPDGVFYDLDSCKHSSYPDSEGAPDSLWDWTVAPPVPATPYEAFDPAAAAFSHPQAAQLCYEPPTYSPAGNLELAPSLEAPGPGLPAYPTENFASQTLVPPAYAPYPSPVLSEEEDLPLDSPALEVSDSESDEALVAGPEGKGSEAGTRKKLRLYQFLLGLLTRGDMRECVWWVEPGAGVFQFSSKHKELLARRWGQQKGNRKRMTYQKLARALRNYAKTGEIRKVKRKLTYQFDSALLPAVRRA
How it was run: as §1

ELK3 = target: T6, ELK3 (Homo sapiens, UniProt P41970 1-407); details: protein: recombinant; tags: N-terminal GST; dsDNA, one strand shown
T6 sequence: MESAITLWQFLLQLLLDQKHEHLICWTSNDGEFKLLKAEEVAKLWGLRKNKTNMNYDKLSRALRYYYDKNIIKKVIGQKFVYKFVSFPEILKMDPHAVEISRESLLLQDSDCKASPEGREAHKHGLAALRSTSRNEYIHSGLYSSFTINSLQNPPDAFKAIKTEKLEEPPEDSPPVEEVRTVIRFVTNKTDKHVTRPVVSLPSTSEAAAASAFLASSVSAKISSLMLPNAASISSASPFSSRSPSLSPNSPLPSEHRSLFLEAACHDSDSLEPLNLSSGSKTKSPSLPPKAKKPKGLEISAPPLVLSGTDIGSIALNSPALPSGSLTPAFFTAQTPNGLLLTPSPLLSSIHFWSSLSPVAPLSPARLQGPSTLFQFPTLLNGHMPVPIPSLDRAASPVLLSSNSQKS
How it was run: as §1

FEV = target: T7, FEV (Homo sapiens, UniProt Q99581 1-238); details: protein: recombinant; tags: N-terminal GST; dsDNA, one strand shown
T7 sequence: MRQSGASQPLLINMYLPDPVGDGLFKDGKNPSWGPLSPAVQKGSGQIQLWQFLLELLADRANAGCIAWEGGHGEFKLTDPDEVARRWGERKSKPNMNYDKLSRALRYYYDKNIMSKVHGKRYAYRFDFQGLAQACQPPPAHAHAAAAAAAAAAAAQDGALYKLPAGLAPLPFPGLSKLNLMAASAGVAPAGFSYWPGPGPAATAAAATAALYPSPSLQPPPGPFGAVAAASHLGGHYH
How it was run: as §1

ETV5 = ETV5 (Homo sapiens, UniProt P41161 1-510); details: protein: recombinant; tags: N-terminal GST; dsDNA, one strand shown
Sequence of ETV5 (P41161 whole entry): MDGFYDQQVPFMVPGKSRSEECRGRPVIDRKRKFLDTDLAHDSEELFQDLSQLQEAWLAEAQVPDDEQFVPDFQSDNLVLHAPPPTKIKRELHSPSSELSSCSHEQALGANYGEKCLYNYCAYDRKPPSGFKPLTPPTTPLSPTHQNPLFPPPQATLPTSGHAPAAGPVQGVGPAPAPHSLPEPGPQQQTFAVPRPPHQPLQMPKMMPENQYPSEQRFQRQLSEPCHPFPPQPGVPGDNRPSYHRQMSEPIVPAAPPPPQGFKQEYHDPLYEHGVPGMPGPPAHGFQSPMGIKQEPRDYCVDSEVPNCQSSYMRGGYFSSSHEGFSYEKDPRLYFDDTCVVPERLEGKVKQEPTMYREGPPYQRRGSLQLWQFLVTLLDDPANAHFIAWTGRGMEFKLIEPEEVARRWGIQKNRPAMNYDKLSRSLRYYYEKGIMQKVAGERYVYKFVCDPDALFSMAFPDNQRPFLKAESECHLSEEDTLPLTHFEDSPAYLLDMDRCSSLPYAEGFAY
How it was run: as §1

HSF1 = HSF1 (Homo sapiens, UniProt Q00613 1-529); details: protein: recombinant; tags: N-terminal GST; chain copies: 3; dsDNA, one strand shown
Sequence of HSF1 (Q00613 whole entry): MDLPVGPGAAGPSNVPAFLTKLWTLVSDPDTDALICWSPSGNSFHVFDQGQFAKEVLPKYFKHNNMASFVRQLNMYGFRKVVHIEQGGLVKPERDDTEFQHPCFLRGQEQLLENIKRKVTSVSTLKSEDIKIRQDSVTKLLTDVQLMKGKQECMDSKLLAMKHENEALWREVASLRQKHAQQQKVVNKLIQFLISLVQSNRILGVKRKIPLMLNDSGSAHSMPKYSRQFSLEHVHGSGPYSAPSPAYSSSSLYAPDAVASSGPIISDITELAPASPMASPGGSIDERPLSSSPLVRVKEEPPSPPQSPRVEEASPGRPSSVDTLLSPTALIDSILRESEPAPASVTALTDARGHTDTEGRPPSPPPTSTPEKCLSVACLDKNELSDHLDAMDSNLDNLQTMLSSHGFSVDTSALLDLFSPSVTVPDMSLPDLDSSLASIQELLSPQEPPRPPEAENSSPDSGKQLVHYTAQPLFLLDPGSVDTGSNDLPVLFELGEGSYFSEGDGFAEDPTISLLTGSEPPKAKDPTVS
How it was run: as §1

SPIC = target: T8, SPIC (Homo sapiens, UniProt Q8N5J4 1-248); details: protein: recombinant; tags: N-terminal GST; dsDNA, one strand shown
T8 sequence: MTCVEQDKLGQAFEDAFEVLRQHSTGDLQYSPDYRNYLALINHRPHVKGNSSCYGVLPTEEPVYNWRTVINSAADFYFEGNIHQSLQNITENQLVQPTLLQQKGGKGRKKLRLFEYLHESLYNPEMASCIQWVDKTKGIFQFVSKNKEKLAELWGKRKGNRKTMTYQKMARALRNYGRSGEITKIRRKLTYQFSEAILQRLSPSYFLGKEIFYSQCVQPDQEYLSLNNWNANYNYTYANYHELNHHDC
How it was run: as §1

ELF4 = ELF4 (Homo sapiens, UniProt Q99607 1-663); details: protein: recombinant; tags: N-terminal GST; dsDNA, one strand shown
Sequence of ELF4 (Q99607 whole entry): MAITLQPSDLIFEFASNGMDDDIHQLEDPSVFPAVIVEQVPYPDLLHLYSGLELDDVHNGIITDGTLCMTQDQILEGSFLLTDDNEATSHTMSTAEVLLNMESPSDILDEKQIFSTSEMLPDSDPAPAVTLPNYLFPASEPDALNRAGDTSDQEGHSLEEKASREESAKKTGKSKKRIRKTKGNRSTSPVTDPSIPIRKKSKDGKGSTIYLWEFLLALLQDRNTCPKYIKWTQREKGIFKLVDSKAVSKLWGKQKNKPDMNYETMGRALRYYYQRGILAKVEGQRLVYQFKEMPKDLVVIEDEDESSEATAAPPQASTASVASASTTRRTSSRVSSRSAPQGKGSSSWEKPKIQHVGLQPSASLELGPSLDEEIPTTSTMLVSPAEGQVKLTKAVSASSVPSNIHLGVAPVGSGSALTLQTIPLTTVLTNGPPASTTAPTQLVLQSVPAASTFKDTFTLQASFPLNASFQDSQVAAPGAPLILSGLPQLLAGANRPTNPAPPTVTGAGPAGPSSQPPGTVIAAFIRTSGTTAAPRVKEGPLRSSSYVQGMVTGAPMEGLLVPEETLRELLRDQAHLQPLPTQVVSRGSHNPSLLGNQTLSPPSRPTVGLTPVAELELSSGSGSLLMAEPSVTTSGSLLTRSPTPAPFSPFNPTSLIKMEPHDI
How it was run: as §1

ELK4 = target: T9, ELK4 (Homo sapiens, UniProt P28324-2 1-405); details: protein: recombinant; tags: N-terminal GST; dsDNA, one strand shown
T9 sequence: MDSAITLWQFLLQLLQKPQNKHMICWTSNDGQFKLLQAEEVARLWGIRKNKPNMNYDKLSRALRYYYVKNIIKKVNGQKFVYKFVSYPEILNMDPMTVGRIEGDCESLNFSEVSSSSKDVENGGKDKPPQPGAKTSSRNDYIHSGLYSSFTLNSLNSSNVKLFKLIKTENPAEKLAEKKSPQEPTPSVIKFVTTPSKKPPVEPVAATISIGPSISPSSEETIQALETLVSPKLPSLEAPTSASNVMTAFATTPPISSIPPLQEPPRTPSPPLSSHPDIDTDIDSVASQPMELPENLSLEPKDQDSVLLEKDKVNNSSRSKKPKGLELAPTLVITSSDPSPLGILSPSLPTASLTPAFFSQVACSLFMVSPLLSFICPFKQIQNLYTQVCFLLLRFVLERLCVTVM
How it was run: as §1

ETV2 = target: T10, ETV2 (Homo sapiens, UniProt O00321 1-342); details: protein: recombinant; tags: N-terminal GST; dsDNA, one strand shown
T10 sequence: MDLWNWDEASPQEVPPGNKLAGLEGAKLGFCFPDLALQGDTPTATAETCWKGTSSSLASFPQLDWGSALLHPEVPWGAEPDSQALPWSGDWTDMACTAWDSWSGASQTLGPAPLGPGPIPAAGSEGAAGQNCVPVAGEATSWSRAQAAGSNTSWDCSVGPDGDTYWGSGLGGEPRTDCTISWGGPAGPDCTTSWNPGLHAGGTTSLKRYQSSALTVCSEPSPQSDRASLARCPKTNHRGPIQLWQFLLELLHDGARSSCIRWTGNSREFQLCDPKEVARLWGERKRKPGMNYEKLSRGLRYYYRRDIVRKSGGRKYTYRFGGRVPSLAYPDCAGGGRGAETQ
How it was run: as §1

ELF3 = target: T11, ELF3 (Homo sapiens, UniProt P78545 1-371); details: protein: recombinant; tags: N-terminal GST; dsDNA, one strand shown
T11 sequence: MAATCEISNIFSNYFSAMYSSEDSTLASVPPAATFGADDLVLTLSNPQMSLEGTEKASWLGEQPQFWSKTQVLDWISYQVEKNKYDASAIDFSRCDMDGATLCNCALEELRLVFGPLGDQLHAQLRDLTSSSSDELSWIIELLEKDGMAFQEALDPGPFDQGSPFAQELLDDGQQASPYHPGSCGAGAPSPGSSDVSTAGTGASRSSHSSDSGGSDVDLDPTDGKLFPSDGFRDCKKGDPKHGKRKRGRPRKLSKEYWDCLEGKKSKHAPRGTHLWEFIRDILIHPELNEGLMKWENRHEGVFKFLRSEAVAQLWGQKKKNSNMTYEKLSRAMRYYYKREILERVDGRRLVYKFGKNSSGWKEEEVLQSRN
How it was run: as §1

CRX = CRX (Homo sapiens, UniProt O43186 1-299); details: protein: recombinant; tags: N-terminal GST; dsDNA, one strand shown
Sequence of CRX (O43186 whole entry): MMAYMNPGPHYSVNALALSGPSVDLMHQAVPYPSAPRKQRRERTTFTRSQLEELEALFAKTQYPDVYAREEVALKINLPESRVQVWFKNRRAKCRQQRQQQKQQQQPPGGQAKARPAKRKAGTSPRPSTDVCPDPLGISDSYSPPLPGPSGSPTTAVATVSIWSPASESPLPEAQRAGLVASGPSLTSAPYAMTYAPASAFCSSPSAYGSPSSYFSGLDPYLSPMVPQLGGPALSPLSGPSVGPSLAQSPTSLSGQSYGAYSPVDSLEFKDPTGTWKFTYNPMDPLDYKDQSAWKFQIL
How it was run: as §1

ETV1 = ETV1 (Homo sapiens, UniProt P50549 1-477); details: protein: recombinant; tags: N-terminal GST; dsDNA, one strand shown
Sequence of ETV1 (P50549 whole entry): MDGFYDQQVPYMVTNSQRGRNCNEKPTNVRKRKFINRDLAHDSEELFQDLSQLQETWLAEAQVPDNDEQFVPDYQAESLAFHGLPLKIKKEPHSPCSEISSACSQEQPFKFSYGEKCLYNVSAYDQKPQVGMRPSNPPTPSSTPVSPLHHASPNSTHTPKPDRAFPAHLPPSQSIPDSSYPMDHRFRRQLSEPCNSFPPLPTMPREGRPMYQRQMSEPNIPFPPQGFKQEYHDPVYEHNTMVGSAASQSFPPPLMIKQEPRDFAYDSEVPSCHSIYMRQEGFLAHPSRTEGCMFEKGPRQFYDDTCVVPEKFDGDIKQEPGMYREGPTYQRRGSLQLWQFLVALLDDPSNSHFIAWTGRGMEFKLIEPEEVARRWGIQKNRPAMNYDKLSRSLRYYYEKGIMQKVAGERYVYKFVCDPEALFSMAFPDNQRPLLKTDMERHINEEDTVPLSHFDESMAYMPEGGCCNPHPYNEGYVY
How it was run: as §1

Sequence: GGGCCT
- binding signal (FLI1): 1.26 fold enrichment (6-mer frequency, TF over GST control)
- binding signal (ELK1): 1.29 fold enrichment (6-mer frequency, TF over GST control)
- binding signal (GABPA): 1.3 fold enrichment (6-mer frequency, TF over GST control)
- binding signal (ERG): 1.16 fold enrichment (6-mer frequency, TF over GST control)
- binding signal (ELF1): 1.27 fold enrichment (6-mer frequency, TF over GST control)
- binding signal (EHF): 1.27 fold enrichment (6-mer frequency, TF over GST control)
- binding signal (SPI1): 1.15 fold enrichment (6-mer frequency, TF over GST control)
- binding signal (SPIB): 1.23 fold enrichment (6-mer frequency, TF over GST control)
- binding signal (ELK3): 1.32 fold enrichment (6-mer frequency, TF over GST control)
- binding signal (FEV): 1.11 fold enrichment (6-mer frequency, TF over GST control)
- binding signal (ETV5): 1.27 fold enrichment (6-mer frequency, TF over GST control)
- binding signal (HSF1): 1.1 fold enrichment (6-mer frequency, TF over GST control)
- binding signal (SPIC): 1.13 fold enrichment (6-mer frequency, TF over GST control)
- binding signal (ELF4): 1.24 fold enrichment (6-mer frequency, TF over GST control)
- binding signal (ELK4): 1.3 fold enrichment (6-mer frequency, TF over GST control)
- binding signal (ETV2): 1.05 fold enrichment (6-mer frequency, TF over GST control)
- binding signal (ELF3): 1.19 fold enrichment (6-mer frequency, TF over GST control)
- binding signal (CRX): 1.07 fold enrichment (6-mer frequency, TF over GST control)
- binding signal (ETV1): 1.31 fold enrichment (6-mer frequency, TF over GST control)
